Here are results for ten compounds from PubChem BioAssay (Tox21).

Values joined by “and” are separate entries in the source; they are usually repeats but may differ in a detail not shown here. Equal entries are not always repeated. Inconclusive results are not listed. Where a structure was tested more than once in an assay, its records may differ in their call. Active and inactive are the calls of the source. Unless noted, calls come from the whole dose curve; as a rule, active = well fitted curve in the direction sought with a large enough effect in the repeat runs; inconclusive = weak or mixed curves; inactive = no such curve, though single readings can be large; an effect the other way counts as inactive or inconclusive.

The nature of experiment [1]: qHTS assay to test for compound auto fluorescence at 535 nm (green) in HEK293 cells (AID 720680). (In general: Quantitative high-throughput screening tests each substance at several concentrations.)
Experiment [2] can be described thus: qHTS assay to test for compound auto fluorescence at 460 nm (blue) in HEK293 cell free culture (AID 720681). In a few lines:
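Blue fluorescence (Ex 405/Em 460 nm, triamterene-equivalent) was read immediately after pin transfer of compound or DMSO into medium (DMEM, 10% FBS) without cells.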

Experiment [3] can be described thus: qHTS assay to test for compound auto fluorescence at 535 nm (green) in HEK293 cell free culture (AID 720682). Put shortly:
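Compounds were pin-transferred into cell-free DMEM with 10% FBS, and green fluorescence was read at excitation 485 nm and emission 535 nm. Intensities were expressed as fluorescein-equivalent values.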

Experiment [4] in a line: qHTS assay to test for compound auto fluorescence at 590 nm (red) in HEK293 cell free culture (AID 720683). In a few lines:
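Red-channel autofluorescence of compounds in culture medium (DMEM, 10% FBS), no cells, measured at 540/590 nm. Rose Bengal sodium is the reference fluorophore for equivalence.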

Experiment [5] is described as follows: qHTS assay to test for compound auto fluorescence at 590 nm (red) in HepG2 cell free culture (AID 720684). Put shortly:
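Steps: dispense MEM/10% FBS medium, no cells; pin compound or DMSO vehicle; read red channel, Ex/Em 540/590 nm. Output given as Rose Bengal sodium equivalents.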

A short description of experiment [6]: qHTS assay to test for compound auto fluorescence at 460 nm (blue) in HepG2 cell free culture (AID 720685). Put shortly: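 Compound (23 nL) or DMSO pinned into cell-free MEM with 10% FBS; blue fluorescence read at 405/460 nm excitation/emission, expressed as auto-fluorescence equivalency to triamterene.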
Experiment [7] can be described thus: qHTS assay to test for compound auto fluorescence at 535 nm (green) in HepG2 cell free culture (AID 720686).
The nature of experiment [8]: qHTS assay to test for compound auto fluorescence at 460 nm (blue) in HepG2 cells (AID 720687). In a few lines:
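Blue-channel autofluorescence (Ex/Em 405/460 nm, triamterene-equivalent) was measured after 1 hr compound exposure at 37 C, 5% CO2. Cells were HepG2, plated overnight at 37 C in MEM plus 10% FBS.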

Experiment [9] has as its target Glucocorticoid receptor (Homo sapiens) (UniProt P04150). Put plainly: qHTS assay to identify small molecule agonists of the glucocorticoid receptor (GR) signaling pathway (AID 720691; active = well fitted activation curve with a large enough effect in the signal ratio in the repeat runs, not every such curve was filed as active; the % refers to the signal ratio). In a few lines: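 Agonist mode in a HeLa line carrying a GRE-controlled beta-lactamase reporter. Compounds act for 18 h at 37 C before a 2 h room-temperature FRET substrate step and fluorescence reading.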

The nature of experiment [10]: qHTS assay to identify small molecule antagonists of the glucocorticoid receptor (GR) signaling pathway - cell viability counter screen (AID 720693). Note: nearly all actives have a fitted effect of over 55% in size.
Experiment [11] in a line: qHTS assay for identifying genotoxic compounds that show differential cytotoxicity against isogenic chicken DT40 cell lines with known DNA damage response pathways - wild type cell line (AID 743012). Note: nearly all actives have a fitted effect of over 60% in size. Note: potency is the fitted concentration of half-maximal effect. In a few lines:
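Cells (DT40 wild type, 300/well) are treated with DMSO-dissolved compounds after a ~0.5 h pre-incubation and kept 40 h at 37 C/5% CO2. Viability is then measured by CellTiter-Glo luminescence following 30 min at room temperature.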

A short description of experiment [12]: qHTS assay for identifying genotoxic compounds that show differential cytotoxicity against isogenic chicken DT40 cell lines with known DNA damage response pathways - Rev3 mutant cell line (AID 743014). Note: nearly all actives have a fitted effect of over 55% in size.
Experiment [13] is described as follows: qHTS assay for identifying genotoxic compounds that show differential cytotoxicity against isogenic chicken DT40 cell lines with known DNA damage response pathways - Rad54/Ku70 mutant cell line (AID 743015). Note: nearly all actives have a fitted effect of over 60% in size. Note: potency is the fitted concentration of half-maximal effect.
Experiment [14] in a line: qHTS assay to identify small molecule antagonists of the androgen receptor (AR) signaling pathway - cell viability counter screen (AID 743033; note: nearly all actives have a fitted effect of over 45% in size).
Experiment [15] is described as follows: qHTS assay to identify small molecule antagonists of the androgen receptor (AR) signaling pathway using the MDA cell line - cell viability counter screen (AID 743041; note: nearly all actives have a fitted effect of over 45% in size). In a few lines:
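Cells were plated at 3,000 per well and left 5 h. Compounds in DMSO were then pinned in, followed by R1881. After 16 h at 37C, CellTiter-Fluor fluorescence gave viability.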

Glucocorticoid receptor (Homo sapiens), sequence (P04150 whole entry, looked up): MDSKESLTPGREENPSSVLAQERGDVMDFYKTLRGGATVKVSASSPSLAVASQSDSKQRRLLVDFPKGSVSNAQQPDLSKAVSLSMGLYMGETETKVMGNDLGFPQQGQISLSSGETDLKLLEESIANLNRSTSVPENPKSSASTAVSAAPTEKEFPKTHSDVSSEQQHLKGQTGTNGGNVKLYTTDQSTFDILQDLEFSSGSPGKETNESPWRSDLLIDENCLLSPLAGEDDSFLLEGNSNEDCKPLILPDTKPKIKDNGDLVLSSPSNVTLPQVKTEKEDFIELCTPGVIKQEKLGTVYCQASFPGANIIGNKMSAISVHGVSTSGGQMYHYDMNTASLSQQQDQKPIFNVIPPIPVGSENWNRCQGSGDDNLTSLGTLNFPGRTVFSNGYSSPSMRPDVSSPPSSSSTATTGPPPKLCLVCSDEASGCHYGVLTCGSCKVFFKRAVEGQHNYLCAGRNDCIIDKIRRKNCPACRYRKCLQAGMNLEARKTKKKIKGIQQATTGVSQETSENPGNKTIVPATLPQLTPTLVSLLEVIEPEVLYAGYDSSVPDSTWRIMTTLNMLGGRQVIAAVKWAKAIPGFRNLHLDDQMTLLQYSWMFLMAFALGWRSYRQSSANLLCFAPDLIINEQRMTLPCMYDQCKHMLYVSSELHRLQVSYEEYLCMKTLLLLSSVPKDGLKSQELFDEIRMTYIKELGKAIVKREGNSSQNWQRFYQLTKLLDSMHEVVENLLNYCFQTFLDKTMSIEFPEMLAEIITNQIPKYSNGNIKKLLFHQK

For the compound `CC(CCl)OP(=O)(OC(C)CCl)OC(C)CCl` (stereo not drawn), the call in [1], in experiment [2], in experiment [3], in experiment [4], in experiment [5] and in experiment [6] was inactive. Moreover, the outcome in experiment [7], in experiment [8], in experiment [9], in [10] and in [14] was inactive. Moreover, the Potency entry in experiment [11], in [12], in experiment [13] and in experiment [15] was “inactive” in each case.

As to `CC(C)c1cccc(C(C)C)c1`, the result in experiment [1], in experiment [2], in experiment [3], in experiment [4], in experiment [5] and in experiment [6] was inactive. Also, the outcome in [7], in [8], in experiment [9], in experiment [10] and in [14] was inactive. For the same compound, the Potency result in experiment [11], in experiment [12], in experiment [13] and in experiment [15] was “inactive” throughout.

`C=C(C)[C@H]1CC=C(C)C(=O)C1`: the outcome in experiment [1], in experiment [2], in experiment [3], in [4], in [5] and in experiment [6] was inactive. Further, the result in [7], in [8], in experiment [9], in [10] and in experiment [14] was inactive. In addition, the Potency entry in experiment [11], in experiment [12], in [13] and in experiment [15] was “inactive” throughout.

In the case of `Cc1ccc(C(C)C)c(O)c1`, the compound was classed as inactive in [1], in experiment [2], in experiment [3], in experiment [4], in [5] and in [6]. In addition, the result in experiment [7], in experiment [8], in [9], in [10] and in experiment [14] was inactive. Also, the Potency entry is “inactive and 48.6 µM (active)” in experiment [11]; “inactive and 61.1 µM (active)” in [13]. Besides, the Potency entry in [15] was “inactive”.

As for `O=C1CCCC1`, the compound was classed as inactive in experiment [1], in experiment [2], in experiment [3], in experiment [4], in [5] and in experiment [6]. The compound was classed as inactive in experiment [7], in experiment [8], in experiment [9], in experiment [10] and in [14]. In addition, the Potency result in experiment [11], in experiment [13] and in experiment [15] was “inactive” each time.

Regarding `C=Cc1ccc(C)cc1`, the outcome in [1], in experiment [2], in experiment [3], in [4], in experiment [5] and in [6] was inactive. The result in [7], in [8], in experiment [9], in experiment [10] and in experiment [14] was inactive. Besides, the Potency result in experiment [11], in experiment [12], in experiment [13] and in experiment [15] was “inactive” throughout.

`CC(=O)OCCOC(C)=O`: the outcome in [1], in [2], in experiment [3], in experiment [4], in experiment [5] and in experiment [6] was inactive. Moreover, the outcome in [7], in [8], in [9], in experiment [10] and in experiment [14] was inactive. The Potency entry in [11], in [12], in [13] and in experiment [15] was “inactive” each time.

Regarding `C=CC(=O)OCCC(=O)O`, the result in experiment [1], in [2], in experiment [3], in [4], in experiment [5] and in experiment [6] was inactive. The result in [7], in [8], in [9], in experiment [10] and in experiment [14] was inactive. Also, the Potency entry in [11], in [12], in experiment [13] and in experiment [15] was “inactive” each time.

For `CNC(=S)N(C)C`, the call in experiment [1], in experiment [2], in experiment [3], in experiment [4], in experiment [5] and in [6] was inactive. Moreover, the result in [7], in experiment [8], in experiment [9], in experiment [10] and in experiment [14] was inactive. The Potency result in experiment [11], in experiment [12], in experiment [13] and in experiment [15] was “inactive” each time.

As to `CC(C)(Oc1ccc(CCNC(=O)c2ccc(Cl)cc2)cc1)C(=O)O`, the outcome in [1], in [2], in [3], in experiment [4], in [5] and in experiment [6] was inactive. Besides, the call in [7], in [8], in experiment [9], in experiment [10] and in [14] was inactive. Also, the Potency result in experiment [11], in experiment [12], in experiment [13] and in experiment [15] was “inactive” in each case.
